Only a sample is shown.
aSyn UTR act = Activators via SNCA 5'UTR binding, MLPCN; alpha-synuclein 5'UTR reporter, activators screen; activity score, % (tested at 7.5 µM), hits read low; actives 7.1% (n = 300,000); AID 1814, 2009; in the data active = activity score below about -60%
Starred values were filed as active, the others as inactive.

SMILES	aSyn UTR act
OCCCNc1cc(-c2ccnc(Nc3cccc(Cl)c3)n2)ccn1	109.7
COc1cccc2oc3ccc(C#CC4(N)CCCCC4)cc3c(=O)c12	-62.3*
O=S(=O)(c1ccc(NC(=S)NCc2cccnc2)cc1)N1CCCCC1	86.4
Cc1ccc(SCc2nc3ccccc3[nH]2)cc1	-128.0*
COc1cc(C2=NOC(C(=O)Nc3ccc4c(c3)OCO4)C2)cc(OC)c1OC (stereo not drawn)	-64.4*
CN1CCC(=NNc2ncnc3sc4c(c23)CCCC4)CC1	-82.4*
O=C(NC(=S)Nc1ccc(CN2CCOCC2)cc1)c1ccc2c(c1)OCCO2	-116.2*
Cc1ccc(NC(=S)NNC(=O)c2nn(C)c(C)c2Cl)cc1	-276.0*
Clc1nc2ccccc2cc1-c1nnn(-c2ccccc2Br)n1	-127.9*
Cc1cc(C(=O)CSc2nnnn2C)c(C)n1C1CC1	-68.6*
Nc1c(C(=O)c2ccc(Br)s2)oc2ccccc12	-149.4*
Cc1cc(Br)ccc1OCC(=O)NC1CCCC1	-66.3*
CCOc1ccc(-c2nnc(-c3ccncc3)o2)cc1	-63.2*
COc1cc(/C=N/Nc2nc3ccccc3[nH]2)cc(OC)c1O	-100.3*
O=S(=O)(c1ccccc1)n1nc(-c2ccccc2)nc1NCc1ccco1	-64.7*
COc1ccccc1C(=O)Nc1ccc2c(c1)OCO2	-245.5*
O=C(O)c1ccccc1C(=O)NNc1cccc(Cl)n1	-108.0*
Brc1ccc(-c2nnc(-c3cccnc3)o2)cc1	-143.8*
Cn1nccc1C(=O)N/N=C/c1ccccc1[N+](=O)[O-]	-89.2*
C=CCOC(=O)c1c(C)nc2cc3c(cc2c1C)OCO3	-100.7*
CCCCCCCCCn1c2c(c(=N)c3c1CCC3)CCC2	85.7
Cn1ccs/c1=N\C(=O)Nc1cccc(Cl)c1	-153.5*
CNC(=O)c1c(NC(=O)c2nc3ccccc3s2)sc2c1CCC2	-256.1*
Oc1[nH]c2ccccc2c1N=Nc1cccc(Cl)c1	-87.0*
Cc1ccc(N/C=C/c2onc(C)c2[N+](=O)[O-])cc1	-133.6*
SMILES	aSyn UTR act
COC(=O)c1ccc(C(=O)NC(=S)Nc2nc3c(s2)CCCC3)cc1	-66.1*
Cc1ccc(Sc2cnc3ccccc3n2)cc1	-176.1*
COc1ccc(C(=O)NCCC2=CCCCC2)cc1OC	-81.0*
CC(=O)c1cccc(NC(=O)c2cnn(-c3ccccc3)c2C)c1	-181.0*
Nn1c(SCc2ccccc2)nnc1-c1ccccn1	-70.3*
O=C(Nc1ccc2c(c1)OCCO2)C1CC1c1ccccc1 (stereo not drawn)	-123.5*
Nc1c(C(=O)Nc2ccc3c(c2)OCCO3)nnn1Cc1ccc(Br)cc1	-220.2*
Cc1cc(NC(=O)NC(=O)c2ccccc2F)no1	-108.5*
COc1ccccc1C(=O)N/N=C/c1cnc2ccccc2n1	-101.6*
Cc1ccc2oc(-c3ccccc3)nc2c1	-188.1*
O=C(Nc1ccccc1F)c1ccc2nc(N3C(=O)CCC3=O)sc2c1	-117.2*
COc1cc(C2=NOC(C(=O)Nc3ccc(C(C)=O)cc3)C2)cc(OC)c1OC (stereo not drawn)	-79.9*
COc1cccc(-n2cc(-c3ccc(F)cc3)[nH]c2=S)c1	-157.6*
CCOc1ccc(CNc2ccc3c(c2)ncn3C(C)(C)C)cc1	-84.4*
c1ccc(-c2nc3ccccc3s2)nc1	-86.9*
Fc1ccc2nc(N3CCCC3)sc2c1	-199.8*
CC(/C=C/c1ccco1)=N/NC(=O)OC(C)(C)C	-128.5*
Clc1ccc(-c2cn3c(n2)SCC3)cc1	-186.5*
O=C(/C=C/c1c(F)cccc1Cl)c1ccc(O)cc1	-115.5*
O=C1c2ccccc2C(=O)C1c1ccc(O)cc1	-87.5*
CC(=O)N1CCn2c3ccc(C)cc3c3cccc1c32	-83.4*
COc1ccc(-n2nnnc2SCc2nc3ccccc3s2)cc1	-160.8*
Cc1ccc(C(=O)c2cc([N+](=O)[O-])ccc2N2CCCCC2)cc1	81.1
O=C(COc1ccc(Cl)cc1Cl)Nc1cccnc1	-122.0*
O=C(Nc1ccc(F)cc1)c1cc2ccccc2o1	-153.3*
SMILES	aSyn UTR act
O=Cc1sc(Nc2ccccc2)nc1Cl	-117.5*
Cc1csc(NC(=O)c2cc3c(s2)CCCCC3)n1	91.9
CNc1sc(C(=O)c2ccccc2F)c(N)c1-c1nc2ccccc2s1	-83.8*
CCOC(=O)c1ccccc1NC(=O)CSc1nc2ccccc2o1	-87.6*
COc1cccc(/C=N/NC(=O)c2ccoc2C)c1O	-70.6*
COc1ccc(NC2=Nc3ccccc3CC2)cc1	-137.5*
O=[N+]([O-])c1ccc(-c2cn3c(n2)CCC3)cc1	-128.5*
O=C(c1cc2ccccc2oc1=O)N(Cc1ccco1)C1CCS(=O)(=O)C1 (stereo not drawn)	-97.0*
Cc1c2ccccc2nc2c(F)c(N(C)C)c(F)c(F)c12	-77.8*
c1cncc(-c2csc(NCc3ccco3)n2)c1	-92.3*
CCCn1cccc(C(=O)Nc2ccc(OC)cc2)c1=O	-82.3*
CCn1c(O)c(/C=C2\C=Nc3ccccc32)sc1=O	-244.7*
CCc1nc(C)c(C(=O)N2CCCC(C(=O)Nc3cccc(-c4cccc(C)c4)c3)C2)o1 (stereo not drawn)	-77.5*
N#Cc1c(/N=C/N2CCOCC2)sc2c1CCCCC2	-121.6*
N#CCCCCn1ccc(NC(=O)c2ccc(Cl)cc2O)n1	-80.9*
Cc1ccc(-c2nnc(CSc3nnc(C)s3)o2)cc1	-79.4*
COc1ccc(N=C(C)C2=C(O)COC2=O)cc1	-92.8*
CC(=O)Oc1ccc(C(=O)Nc2cc(C)on2)cc1	-83.8*
C=CCn1cccc(C(=O)Nc2ccc(OC)c(Cl)c2)c1=O	-83.9*
Nc1nc2ccccc2n1/N=C/c1ccc(-c2ccccc2)o1	-190.8*
COc1ccc(OC)c(C=Nc2ccccc2-c2nc3ccccc3[nH]2)c1	-212.5*
Brc1ccc2nc(N3CCN(c4ccccc4)CC3)sc2c1	-142.7*
Fc1ccc(C(CCCn2nnc(-c3cccnc3)n2)c2ccc(F)cc2)cc1	-102.6*
COC(=O)c1ccc(N=Cc2c(-c3ccccc3)[nH][nH]c2=O)cc1	-215.5*
O=C(OCc1nc2ccccc2s1)c1cccs1	-196.8*
SMILES	aSyn UTR act
CCc1ccc(NC(=O)c2cnc3n(c2=O)CCS3)cc1	-185.4*
O=C(Nc1ccc2c(c1)OCCO2)c1cnc2n(c1=O)CCS2	-75.5*
O=C(N=Nc1c(O)n(C2OC(=O)c3ccccc32)c2ccccc12)c1ccco1 (stereo not drawn)	-109.5*
O=C(NC1=NCCS1)c1ccc(-c2ccc(Cl)cc2)o1	-191.3*
N#C/C(=N\Nc1ccccc1)C(=N)N1CCCCCC1	-170.9*
Cc1ccc(Cn2ccc(NC(=O)c3noc4c3CCCC4)n2)cc1	-110.7*
O=C(NC(=S)Nc1ccc(N2CCOCC2)cc1)c1cccs1	-125.5*
COc1ccc(C(=O)Nc2ccc3nc(N4CCN(C)CC4)cc(C)c3c2)c(OC)c1	-78.0*
C=CCc1cccc(/C=N/NC(=O)CNc2ccccc2)c1O	73.9
CCCCN=C(C)c1c(O)c2ccccc2oc1=O	-159.0*
CCCOC(=O)Nc1nc2ccccc2o1	-99.0*
CC1(C)CC(/C=C/c2ccccc2)=Nc2ccccc2N1	-154.5*
O=C(Nc1cc2c(cc1Cl)OCCCO2)c1ccco1	-143.7*
